Assay results: PubChem BioAssay (NCI)
Values joined by “and” are separate entries in the source; they are usually repeats but may differ in a detail not shown here. Equal entries are not always repeated. This is part of a sample that, as a whole, favours compounds with a hit. Of some 79,000 tested, about 15% had one in any assay. The source holds several records for some structures; these can differ, active in one and inactive in another. Active and inactive are the calls of the source. No stated cut-off is given here; in the data, active means growth inhibition above about 70%; inactive means the rest.

Tests used:
[1] = NCI Yeast Anticancer Drug Screen. Data for the wt1 strain (AID 149);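 further: 0% = growth of vehicle-treated wt1 cultures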; conditions: S. cerevisiae wt1 strain (SPY 50644) growth inhibition, stronger effect = higher value
Method in brief: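 Vehicle-normalised growth inhibition; strain wt1; compound exposure.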

[2] = NCI Yeast Anticancer Drug Screen. Data for the rad50EPP+ strain (AID 151);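 further: 0% = growth of vehicle-treated control cultures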; conditions: S. cerevisiae rad50 mutant strain, stronger effect = higher value
Method in brief: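 In this screen, rad50EPP+ yeast were exposed to compounds. Growth inhibition was scored against vehicle-treated controls.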

[3] = NCI Yeast Anticancer Drug Screen. Data for the mgt1 strain (AID 153); conditions: S. cerevisiae mgt1 mutant growth inhibition, stronger effect = higher value
Method in brief: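 mgt1 strain exposed; growth vs vehicle control recorded as inhibition.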

[4] = NCI Yeast Anticancer Drug Screen. Data for the rad50 strain (AID 155);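 further: 0% = growth of vehicle-only cultures of the same strain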; conditions: S. cerevisiae rad50 strain growth inhibition, stronger effect = higher value
Method in brief: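 A DNA repair-deficient yeast mutant serves as the test organism; compound-induced growth inhibition is calculated against vehicle-treated cells.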

[5] = NCI Yeast Anticancer Drug Screen. Data for the mec2-1 strain (AID 157); conditions: S. cerevisiae mec2-1 strain, stronger effect = higher value
Method in brief: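 Vehicle-treated cultures served as reference for growth inhibition of compound-exposed mec2-1 yeast.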

[6] = NCI Yeast Anticancer Drug Screen. Data for the rad14 strain (AID 159);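 further: 0% = growth of vehicle-treated control cultures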; conditions: S. cerevisiae rad14 strain growth inhibition, stronger effect = higher value
Method in brief: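 Vehicle-treated cultures served as the baseline for growth inhibition of a DNA repair-mutant yeast strain exposed to each compound.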

[7] = NCI Yeast Anticancer Drug Screen. Data for the sgs1 mgt1 strain (AID 161);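 further: 0% = growth of cultures given vehicle only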; conditions: S. cerevisiae sgs1 mgt1 strain, stronger effect = higher value
Method in brief: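 Genetically altered yeast, compound exposure, growth inhibition relative to vehicle.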

[8] = NCI Yeast Anticancer Drug Screen. Data for the CLN2oe strain (AID 163);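 further: 0% = growth of vehicle-only control cultures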; conditions: S. cerevisiae CLN2oe strain, stronger effect = higher value
Method in brief: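 Inhibition relative to vehicle-treated yeast is reported. Cells: strain with genetic alteration in cell-cycle control, grown with compound.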

[9] = NCI Yeast Anticancer Drug Screen. Data for the cln2 rad14 strain (AID 165);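 further: 0% = growth equal to vehicle treated cultures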; conditions: S. cerevisiae cln2 rad14 strain, stronger effect = higher value
Method in brief: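 Each compound was tested on cln2 rad14 yeast. Inhibition of growth was calculated against vehicle-exposed controls.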

[10] = NCI Yeast Anticancer Drug Screen. Data for the bub3 strain (AID 167); conditions: S. cerevisiae bub3 mutant strain, stronger effect = higher value
Method in brief: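 Inhibition values come from growth of compound-treated mutant yeast normalised to vehicle-treated controls.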

[11] = NCI Yeast Anticancer Drug Screen. Data for the wt2 strain (AID 169);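 further: 0% = growth of vehicle-treated yeast cultures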; conditions: S. cerevisiae wt2 strain growth inhibition, stronger effect = higher value
Method in brief: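 Inhibition of yeast growth was determined after compound treatment, normalised to controls receiving only vehicle.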

[12] = NCI Yeast Anticancer Drug Screen. Data for the sgs1 strain (AID 173);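 further: 0% = growth of vehicle-only control cultures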; conditions: S. cerevisiae sgs1 mutant, stronger effect = higher value
Method in brief: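 Screen format: yeast with repair or checkpoint alterations, compound exposure, growth read relative to vehicle.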

[13] = NCI Yeast Anticancer Drug Screen. Data for the mlh1 rad18 strain (AID 175); conditions: S. cerevisiae mlh1 rad18 strain growth inhibition, stronger effect = higher value
Method in brief: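 Vehicle-treated cultures served as the reference for growth inhibition in a yeast strain carrying DNA damage repair alterations exposed to each compound.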

[14] = NCI Yeast Anticancer Drug Screen. Data for the rad18 strain (AID 177); conditions: S. cerevisiae rad18 mutant growth inhibition, stronger effect = higher value
Method in brief: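 Test articles were incubated with altered yeast defective in DNA damage repair. Results are given as inhibition of growth versus vehicle.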

[15] = at 5.0 µM (retest, dose inferred, filed as 0.5)
[16] = at 50.0 µM (retest, dose inferred, filed as 5.0)

Measured: growth inhibition

CN(Cc1cccc2ccccc12)Cc1cccc2ccccc12
inactive: [1]; at 1.2 µM 1% | [1]; at 3.7 µM 1% | [1]; at 11.0 µM -1% | [1]; at 33.0 µM -2% | [1]; at 100.0 µM -1% | [2]; at 1.2 µM -1% | [2]; at 3.7 µM 5% | [2]; at 11.0 µM 24% | [2]; at 33.0 µM 34% | [2]; at 100.0 µM 36% | [3]; at 1.2 µM -2% | [3]; at 3.7 µM -3% | [3]; at 11.0 µM -7% | [3]; at 33.0 µM -2% | [3]; at 100.0 µM 3% | [4]; at 1.2 µM 0% | [4]; at 3.7 µM -3% | [4]; [15] 1% | [4]; at 11.0 µM 7% | [4]; at 33.0 µM 6% | [4]; at 50.0 µM 60.5% | [4]; at 100.0 µM 9% | [5]; at 1.2 µM -2% | [5]; at 3.7 µM -2% | [5]; [15] 15% | [5]; at 11.0 µM -3% | [5]; at 33.0 µM 1% | [5]; [16] 26% | [5]; at 50.0 µM 16.7% | [5]; at 100.0 µM 11% | [6]; at 1.2 µM 0% | [6]; at 3.7 µM 2% | [6]; at 11.0 µM 0% | [6]; at 33.0 µM 13% | [6]; at 100.0 µM 30% | [7]; [15] 2% | [7]; [16] 51% | [7]; at 50.0 µM 59.7% | [8]; at 1.2 µM -3% | [8]; at 3.7 µM -6% | [8]; at 11.0 µM -18% | [8]; at 33.0 µM -15% | [8]; at 100.0 µM -17% | [9]; [15] -17% | [9]; [16] 10% | [9]; at 50.0 µM 33.2% | [10]; at 1.2 µM -2% | [10]; at 3.7 µM 1% | [10]; [15] -12% | [10]; at 11.0 µM -25% | [10]; at 33.0 µM 6% | [10]; at 100.0 µM 2% | [11]; at 1.2 µM -2% | [11]; at 3.7 µM 0% | [11]; at 11.0 µM -4% | [11]; at 33.0 µM 3% | [11]; at 100.0 µM 9% | [12]; at 1.2 µM 2% | [12]; at 3.7 µM 2% | [12]; at 11.0 µM 2% | [12]; at 33.0 µM 19% | [12]; at 100.0 µM 24% | [13]; [15] -10% | [13]; [16] 41% | [13]; at 50.0 µM 57.8% | [14]; at 1.2 µM 9% | [14]; at 3.7 µM 6% | [14]; at 11.0 µM -20% | [14]; at 33.0 µM 11% | [14]; at 100.0 µM 6%
active: [4]; [16] 76% | [10]; [16] 87% | [10]; at 50.0 µM 73.7%

c1ccc(C2=NNC3c4ccccc4-c4ccccc4N3C2)cc1 (stereo not drawn)
inactive: [1]; at 1.2 µM -4% | [1]; at 3.7 µM -5% | [1]; at 11.0 µM -3% | [1]; at 33.0 µM 0% | [1]; at 100.0 µM 10% | [2]; at 1.2 µM -2% | [2]; at 3.7 µM 1% | [2]; at 11.0 µM 5% | [2]; at 33.0 µM 27% | [2]; at 100.0 µM 35% | [3]; at 1.2 µM -1% | [3]; at 3.7 µM 8% | [3]; at 11.0 µM -4% | [3]; at 33.0 µM -2% | [3]; at 100.0 µM 47% | [4]; at 1.2 µM 0% | [4]; at 3.7 µM 9% | [4]; [15] 16% | [4]; at 11.0 µM 11% | [4]; at 33.0 µM 33% | [4]; [16] 67% | [5]; at 1.2 µM 1% | [5]; at 3.7 µM 2% | [5]; [15] 6% | [5]; at 11.0 µM 3% | [5]; at 33.0 µM 5% | [5]; [16] 7% | [5]; at 50.0 µM 12.4% | [5]; at 100.0 µM 43% | [6]; at 1.2 µM -5% | [6]; at 3.7 µM -11% | [6]; at 11.0 µM 0% | [6]; at 33.0 µM 8% | [6]; at 100.0 µM 26% | [7]; [15] 6% | [7]; [16] 35% | [7]; at 50.0 µM 1.35% | [8]; at 1.2 µM 0% | [8]; at 3.7 µM -5% | [8]; at 11.0 µM -3% | [8]; at 33.0 µM 1% | [8]; at 100.0 µM 8% | [9]; [15] -122% | [9]; [16] 38% | [9]; at 50.0 µM 19.5% | [10]; at 1.2 µM 2% | [10]; at 3.7 µM -14% | [10]; [15] 1% | [10]; at 11.0 µM 5% | [10]; at 33.0 µM 11% | [10]; [16] 55% | [10]; at 50.0 µM 41% | [10]; at 100.0 µM 42% | [11]; at 1.2 µM -6% | [11]; at 3.7 µM -5% | [11]; at 11.0 µM -6% | [11]; at 33.0 µM 1% | [11]; at 100.0 µM 68% | [12]; at 1.2 µM -3% | [12]; at 3.7 µM -4% | [12]; at 11.0 µM -5% | [12]; at 33.0 µM 2% | [12]; at 100.0 µM 16% | [14]; at 1.2 µM 0% | [14]; at 3.7 µM 0% | [14]; at 11.0 µM -2% | [14]; at 33.0 µM 7% | [14]; at 100.0 µM 55%
active: [4]; at 50.0 µM 84.9% | [4]; at 100.0 µM 92%

O=C(/C(=C/c1ccccc1)CBr)c1ccccc1
66.5% (inactive) and 79.2% (active): [4]; at 50.0 µM
active: [1]; at 33.0 µM 90% | [1]; at 100.0 µM 99% | [2]; at 11.0 µM 82% | [2]; at 33.0 µM 96% | [2]; at 100.0 µM 99% | [3]; at 33.0 µM 95% | [3]; at 100.0 µM 99% | [4]; at 33.0 µM 96% | [4]; [16] 98% | [4]; at 100.0 µM 99% | [5]; at 33.0 µM 96% | [5]; [16] 98% | [5]; at 100.0 µM 99% | [6]; at 33.0 µM 93% | [6]; at 100.0 µM 99% | [7]; [16] 99% | [8]; at 33.0 µM 95% | [8]; at 100.0 µM 99% | [9]; [16] 93% | [10]; at 33.0 µM 94% | [10]; [16] 94% | [10]; at 100.0 µM 99% | [11]; at 33.0 µM 95% | [11]; at 100.0 µM 99%
57.4% (inactive) and 83.7% (active): [10]; at 50.0 µM
74% (active) and 59% (inactive): [7]; at 50.0 µM
inactive: [1]; at 1.2 µM 0% | [1]; at 3.7 µM 11% | [1]; at 11.0 µM 43% | [2]; at 1.2 µM 17% | [2]; at 3.7 µM 50% | [3]; at 1.2 µM -1% | [3]; at 3.7 µM 7% | [3]; at 11.0 µM 49% | [4]; at 1.2 µM 4% | [4]; at 3.7 µM 15% | [4]; [15] 22% | [4]; at 11.0 µM 61% | [5]; at 1.2 µM 3% | [5]; at 3.7 µM 12% | [5]; [15] 3% | [5]; at 11.0 µM 58% | [6]; at 1.2 µM 3% | [6]; at 3.7 µM 9% | [6]; at 11.0 µM 38% | [7]; [15] 50% | [8]; at 1.2 µM 2% | [8]; at 3.7 µM 6% | [8]; at 11.0 µM 47% | [9]; [15] 25% | [9]; at 50.0 µM 41.5% and 67.5% | [10]; at 1.2 µM -3% | [10]; at 3.7 µM 0% | [10]; [15] 22% | [10]; at 11.0 µM 54% | [11]; at 1.2 µM 4% | [11]; at 3.7 µM 14% | [11]; at 11.0 µM 62%
80.5% (active) and 61.1% (inactive): [5]; at 50.0 µM
